This is a sample that favours compounds with a hit; in the whole collection about 7% have one here.
HP1b binding inh = blocks HP1-beta chromodomain binding to methylated histone tails | P83916 | AlphaScreen HP1-beta / biotin-H3K9me3 peptide binding | Potency, µM (titrated, usually from 114 µM), usual class: inhibitors | 0.56% of 390,000 active | AID 540317; also: nearly all actives have a fitted effect of over 70% in size
Target sequence (P83916 whole entry, looked up): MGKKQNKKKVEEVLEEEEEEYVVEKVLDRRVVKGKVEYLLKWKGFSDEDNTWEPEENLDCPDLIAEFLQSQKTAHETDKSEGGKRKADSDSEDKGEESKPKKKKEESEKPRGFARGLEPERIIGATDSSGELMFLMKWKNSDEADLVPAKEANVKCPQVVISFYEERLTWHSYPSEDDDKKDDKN
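Compound inhibition of the preformed complex between 50 nM HP1-beta and 50 nM biotinylated H3K9me3 peptide was read by AlphaScreen. Buffer was PBS pH 7.4 with 0.01% Tween-20. Incubations ran 30 min at room temperature, with 10 ug/mL donor/acceptor beads.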
PI5P4Ka inh = PI5P4K alpha (human) kinase inhibition; PI5P4Kalpha enzyme, ADP-Glo luminescence, 60 min; hits give low values; P48426; 1.2% of 330,000 active; max response, %; active = max response of -50% or lower; inconclusive = between -30% and -50%; inactive = -30% or higher; also: value at the top dose of about 77 µM
Target sequence (P48426 whole entry, looked up): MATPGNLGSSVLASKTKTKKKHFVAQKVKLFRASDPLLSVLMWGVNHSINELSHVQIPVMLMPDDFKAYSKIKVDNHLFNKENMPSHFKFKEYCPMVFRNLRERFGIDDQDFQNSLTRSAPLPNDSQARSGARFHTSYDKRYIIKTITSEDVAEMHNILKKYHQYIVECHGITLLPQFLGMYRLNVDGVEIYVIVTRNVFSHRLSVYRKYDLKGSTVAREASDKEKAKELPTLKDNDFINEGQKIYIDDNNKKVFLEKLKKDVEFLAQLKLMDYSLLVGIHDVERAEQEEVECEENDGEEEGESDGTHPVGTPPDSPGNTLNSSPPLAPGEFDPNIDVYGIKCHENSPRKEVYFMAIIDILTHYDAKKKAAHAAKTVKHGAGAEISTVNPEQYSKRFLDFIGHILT
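Enzyme plus substrate dispensed, test compounds pinned in, then ATP (5 microM final) added. After 60 min at RT, ADP-Glo reagent 1 for 45 min and reagent 2 for 30 min preceded luminescence imaging.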
PLK1 PBD block = blocks phosphopeptide binding to human PLK1 polo-box domain | Plk1 PBD binding of FITC phosphopeptide, fluorescence polarization | 2.8% of 360,000 active | Potency, µM, actives largely listed as inhibitors; also: series mostly up to about 57 µM; nearly all actives have a fitted effect of over 65% in size
JMJD2A Tudor inh = JMJD2A Tudor domain (human) inhibition. 4.4% of 390,000 active. O75164. Potency, µM (doses to about 114 µM), actives largely listed as inhibitors. AlphaScreen JMJD2A-Tudor / H3K4me3 peptide binding. AID 504339; also: nearly all actives have a fitted effect of over 50% in size
KAT2A inh = inhibitors of human GCN5L2 histone acetyltransferase; Q92830; GCN5L2 HAT assay, ThioGlo1 CoA-SH fluorescence; Potency, µM (doses to about 58.9 µM), most hits filed as inhibitors; 0.21% of 390,000 active
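Titration-based screen in which CoA formation is detected via maleimide probe ThioGlo1 (50uM) turning fluorescent on thiol reaction; substrates H3(1-25) 75uM and acetyl-CoA 70uM, GCN5L2 20nM, 20 min incubation at room temperature.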
BAZ2B block = blocks human BAZ2B. AID 504333. 4.4% of 360,000 active. Potency, µM (top dose mostly 114 µM), hits mostly inhibitors. AlphaScreen BAZ2B-H3K14Ac peptide displacement; also: nearly all actives have a fitted effect of over 60% in size
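AlphaScreen luminescence quantifies BAZ2B engagement of H3K14Ac peptide; the protein and biotinylated peptide are both at 50 nM final, buffer PBS pH 7.4 with 0.01% Tween-20, all steps at room temperature.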
Of the large screens only hits and unclear results are named; the others gave an inactive call. Unless noted, calls follow the shape of the dose curve; as a rule, active = well fitted curve in the direction sought with a large enough effect; inconclusive = small, poorly fitted or top-dose-only effect, or another doubt; inactive = no such curve, though single readings can be large; an effect the other way counts as inactive or inconclusive.

CCOc1ccc(-c2nc3c(c(SCC(=O)N4CCCCC4)n2)Cc2cc(C)ccc2O3)cc1	none (no result: PI5P4Ka inh, PLK1 PBD block)
CCCn1[nH]cc(SC)c(=O)c1=O	JMJD2A Tudor inh 25.1µM, BAZ2B block inconclusive (no result: PI5P4Ka inh)
COc1cccc(CNC2CCCc3ccccc32)c1OC (stereo not drawn)	HP1b binding inh inconclusive, JMJD2A Tudor inh 79µM, BAZ2B block inconclusive
CNc1nc(N/N=C/c2cc([N+](=O)[O-])ccc2F)nc(Nc2ccccc2)n1	none (no result: KAT2A inh, BAZ2B block)
O=S(=O)(Nc1ccc(N=Nc2ccccc2)cc1)c1ccccc1	HP1b binding inh 44.7µM, JMJD2A Tudor inh 35.5µM, BAZ2B block 35.5µM
Cc1ccc(-n2cccc2/C=C2\C(=N)N3N=C(C(C)C)SC3=NC2=O)cc1	PLK1 PBD block inconclusive, JMJD2A Tudor inh inconclusive, BAZ2B block inconclusive
COC(=O)\C(C(C)=O)=C(/C=C/C=C/N(C)C)N(C)C	JMJD2A Tudor inh inconclusive, BAZ2B block 35µM
NS(=O)(=O)c1ccc(CNC(=O)c2cc(=O)[nH]c3ccccc23)cc1	none
Cc1ccccc1N1CCN(C(=S)c2ccccc2)CC1	none
N=c1sccn1CC(=O)Nc1ccc(S(N)(=O)=O)cc1	none
COc1ccc(C[C@H](N)C(=O)N[C@H]2[C@@H](O)[C@H](n3cnc4c(N(C)C)ncnc43)O[C@@H]2CO)cc1	JMJD2A Tudor inh 79.4µM
COc1ccc(/C=N/NC(=O)Nc2cccc3nsnc23)cc1	PLK1 PBD block 24µM, JMJD2A Tudor inh 71µM
COCCNC(=O)Cn1cc(S(=O)(=O)Cc2ccccc2Cl)c2ccccc21	none (no result: PI5P4Ka inh, PLK1 PBD block)
CCCCOC(=O)C1CCCC(C)N1 (stereo not drawn)	JMJD2A Tudor inh 22µM (no result: PI5P4Ka inh)
COc1cc(-c2cc(OC)c3c(C)oc(C)c3c(=O)c2)ccc1OC(=O)c1cccc(Cl)c1	JMJD2A Tudor inh inconclusive, BAZ2B block 79µM (no result: PI5P4Ka inh, PLK1 PBD block)
Nc1c(Cl)cc(-c2cn(CCC(=O)O)c(-c3ccc(Cl)nc3)n2)cc1Cl	none
C/C(CCS(=O)(=O)c1ccccc1)=N/O	none
Fc1ccc([C@@H]2Nc3ccccc3[C@@H]3C=CC[C@@H]32)cc1	JMJD2A Tudor inh inconclusive (no result: PI5P4Ka inh, PLK1 PBD block)
C[C@@H](NC(=O)c1ncn(Cc2ccccc2)c1C(=O)N[C@H](C)c1ccccc1)c1ccccc1	none
O=C(c1ccc2ccccc2c1O)N1CCCCC1	none (no result: HP1b binding inh, JMJD2A Tudor inh, KAT2A inh, BAZ2B block)
CCOC(=O)C1=C(C)N(CCCCCC(=O)O)C(=O)NC1c1ccc([N+](=O)[O-])cc1 (stereo not drawn)	none
Cc1ccc2c(c1)C(c1ccncc1)=NNC(c1ccccc1)=N2	PLK1 PBD block 21µM
CCOc1ccccc1NC(=O)CSc1nc2[nH]ncc2c(=O)[nH]1	none
COc1ccc(CSC(=S)NNc2ccccc2)cc1	PLK1 PBD block inconclusive (no result: HP1b binding inh, JMJD2A Tudor inh, KAT2A inh, BAZ2B block)
C=CCn1c(O)c(N=NC(=S)Nc2ccccc2F)c2ccccc21	HP1b binding inh inconclusive, JMJD2A Tudor inh 10µM, BAZ2B block inconclusive
CCOC(=O)CCCCCCCCCCCCC1C=CCC1 (stereo not drawn)	none (no result: HP1b binding inh, PI5P4Ka inh, PLK1 PBD block, JMJD2A Tudor inh, BAZ2B block)
O=C1/C(=C/c2ccccn2)SC(=S)N1Nc1ncc(C(F)(F)F)cc1Cl	HP1b binding inh inconclusive, PI5P4Ka inh -65.9, PLK1 PBD block inconclusive, JMJD2A Tudor inh 50.1µM (no result: KAT2A inh, BAZ2B block)
Cc1cc(=O)n2[nH]c(SCc3ccccc3)nc2n1	KAT2A inh inconclusive
S=c1[nH]nc(COc2ccccc2)n1/N=C/c1ccc(Cl)cc1Cl	PLK1 PBD block inconclusive
COc1ccccc1NC(=O)N1CCN(Cc2ccc3c(c2)OCO3)CC1	HP1b binding inh inconclusive, JMJD2A Tudor inh 3.98µM, BAZ2B block 50.1µM
Cc1nnc(NC(=O)c2ccc(S(=O)(=O)N3CC(C)OC(C)C3)cc2)o1 (stereo not drawn)	JMJD2A Tudor inh 2.82µM, BAZ2B block 25.1µM
CCc1ccc(-n2c(CSc3nnnn3-c3ccccc3)nc3ccccc3c2=O)cc1	PI5P4Ka inh inconclusive, PLK1 PBD block 5.97µM
CCN(CC)c1ccc(CNc2nc3ccccc3n2C(C)C)cc1	PLK1 PBD block 19µM, JMJD2A Tudor inh inconclusive
CCCn1c(NCc2ccc(N(C)C)cc2)nc2ccccc21	JMJD2A Tudor inh inconclusive, BAZ2B block inconclusive
N#C/C(=N/Nc1ccc(OC(F)(F)F)cc1)C(N)=S	PI5P4Ka inh inconclusive, JMJD2A Tudor inh inconclusive, BAZ2B block 35µM
O=S1(=O)CC(N2CCN(CC3CC3)CC2)CN1Cc1ccc(F)cc1 (stereo not drawn)	none (no result: HP1b binding inh, JMJD2A Tudor inh, KAT2A inh, BAZ2B block)
NC(=O)COC(=O)c1ccc(Cl)c(S(=O)(=O)N(Cc2ccccc2)c2ccc(Cl)cc2)c1	JMJD2A Tudor inh inconclusive
COc1ccc(N2CCN(CCCn3c(=S)[nH]c4ccccc4c3=O)CC2)cc1	JMJD2A Tudor inh inconclusive, BAZ2B block 28µM
CCC(=S)/C=C1\Sc2ccccc2N1CCCS(=O)(=O)O	HP1b binding inh inconclusive, PLK1 PBD block inconclusive, JMJD2A Tudor inh 28.2µM, BAZ2B block inconclusive
COc1ccc(C2(CNS(=O)(=O)c3ccc(C)cc3)CCOCC2)cc1	none

Compound activity as filed in PubChem.
